Values without a mark were called inactive.

This assay deals with T1, VCPIP1 (UniProt Q96JH7).
T1 sequence (whole entry): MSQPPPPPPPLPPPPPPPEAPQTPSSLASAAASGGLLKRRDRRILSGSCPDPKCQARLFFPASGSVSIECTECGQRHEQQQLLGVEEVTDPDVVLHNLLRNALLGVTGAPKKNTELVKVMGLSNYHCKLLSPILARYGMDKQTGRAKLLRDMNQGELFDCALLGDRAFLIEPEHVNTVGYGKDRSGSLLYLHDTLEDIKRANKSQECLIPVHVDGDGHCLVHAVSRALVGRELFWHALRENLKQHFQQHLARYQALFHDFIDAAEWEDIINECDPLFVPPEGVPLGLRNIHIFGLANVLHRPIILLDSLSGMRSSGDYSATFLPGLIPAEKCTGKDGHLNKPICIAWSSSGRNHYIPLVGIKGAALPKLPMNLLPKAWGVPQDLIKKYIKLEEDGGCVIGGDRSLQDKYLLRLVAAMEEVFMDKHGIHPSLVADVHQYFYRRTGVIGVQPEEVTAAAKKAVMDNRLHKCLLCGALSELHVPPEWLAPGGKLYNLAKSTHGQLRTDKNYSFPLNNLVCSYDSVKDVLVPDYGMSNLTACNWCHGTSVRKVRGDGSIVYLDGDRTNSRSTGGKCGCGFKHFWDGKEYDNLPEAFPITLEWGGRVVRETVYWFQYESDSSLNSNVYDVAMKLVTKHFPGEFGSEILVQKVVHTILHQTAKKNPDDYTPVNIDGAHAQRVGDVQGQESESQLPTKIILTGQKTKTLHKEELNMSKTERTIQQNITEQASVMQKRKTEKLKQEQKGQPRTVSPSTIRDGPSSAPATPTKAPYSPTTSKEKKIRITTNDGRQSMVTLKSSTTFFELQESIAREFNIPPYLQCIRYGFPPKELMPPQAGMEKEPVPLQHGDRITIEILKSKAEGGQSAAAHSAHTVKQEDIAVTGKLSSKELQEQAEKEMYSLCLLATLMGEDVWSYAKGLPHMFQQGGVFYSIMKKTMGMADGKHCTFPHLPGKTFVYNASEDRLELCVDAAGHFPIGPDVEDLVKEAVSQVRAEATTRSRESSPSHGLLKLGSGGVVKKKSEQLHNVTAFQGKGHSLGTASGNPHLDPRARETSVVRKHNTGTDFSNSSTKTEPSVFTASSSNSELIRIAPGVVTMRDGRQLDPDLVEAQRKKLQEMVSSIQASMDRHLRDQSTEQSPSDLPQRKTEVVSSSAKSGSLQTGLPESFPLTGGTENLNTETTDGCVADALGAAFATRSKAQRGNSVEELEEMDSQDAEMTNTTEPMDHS
Briefly: log2 ratio of Biotin-Ahx-Ub-VS probe labelling (fragment/DMSO); higher = less target engagement (more negative = stronger competition), active = hit call of the paper (q ≤ 0.05, log2 ratio ≤ -1). As to conditions: compound concentration: 200 uM; treatment time: 3 h. As for the experimental part:
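Competitive ABPP in HEK293T cell lysate. Lysates were treated with each chloroacetamide fragment at 200 µM for 3 h, then with Biotin-Ahx-Ub-VS (0.5 µM, 1 h), NeutrAvidin-enriched and analysed by diaPASEF LC-MS/MS. Protein LFQ was median-normalised; average log2 ratio is fragment/DMSO from an unpaired t-test (n=3 treated, n=44 DMSO). Hits: q ≤ 0.05, log2 ratio ≤ -1, unique peptides ≥ 2.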
For the molecule `O=C(CCl)N1CCOC2(CCC2)CC1`, the “log2 ratio of Biotin-Ahx-Ub-VS probe labelling” value was -0.287. In the case of `O=C(CCl)N1CCOC(c2cccc(F)c2)C1` (configuration not stated) it was -1.67 (active). In the case of `Cl.O=C(CCl)NCCN1CCc2ccccc21` it was -1.9 (active). The result for `CC(=O)Nc1ccc(NC(=O)CCl)cc1` reads -1.31 (active); that for `CC(NC(=O)CCl)c1cnn(C2CC2)c1` (configuration not stated), -1.15 (active).

Consider `Cc1ccc(N(C(=O)CCl)C2C=CS(=O)(=O)C2)cc1` (configuration not stated), for which the “log2 ratio of Biotin-Ahx-Ub-VS probe labelling” value was -0.0885. In the case of `O=C(CCl)N1CCN(C(=O)Nc2ccccc2)CC1` it was -0.418.

The values above are taken from the supplement of paper PMC11732987, “Enantioselective OTUD7B fragment discovery through chemoproteomics screening and high-throughput optimisation” (Communications Chemistry, 2025).
